# In ChEMBL document CHEMBL4513216, “Probing the Open Global Health Chemical Diversity Library for Multistage-Active Starting Points for Next-Generation Antimalarials” (ACS Infect Dis, 2020):
# The campaign covered roughly 69,000 compounds. About 8,600 (12%) showed an effect of 50% or more. The list comes from a sample in which strong results are over-represented; it also holds similar structures and randomly drawn compounds.
# System: Plasmodium berghei
# Experiment: Screen against P. berghei liver stage (PbLuc), transformed with Luciferase, at 10uM
# Type: functional, HepG2
# Conditions: tested at 10 uM
row,SMILES,INHIBITION [%]
1,CN1CCc2nc(C3CCN(C(=O)CCC4CCCC4)CC3)ncc2C1,85.9
2,COCCn1nc(C(=O)N(C)Cc2cnn(C)c2)ccc1=O,36.3
3,Cn1ccc(CNC(=O)Nc2ccc(S(=O)(=O)C(F)F)cc2)c1,30.4
4,COc1ccc(-c2cc(=O)n3c(n2)CCCCC3)cc1,1.45
5,Cc1sc2ccccc2c1S(=O)(=O)NCCNC(=O)C(C)C,-35
6,CC(NCc1cc(O)c2cccc(F)c2n1)c1ccccc1O (centres undefined),25
7,NC(=O)N1CCC2(CCN(Cc3cccc(F)c3)CC2)CC1,-13.2
8,CN(C)c1cccc(C(=O)N2CCCSCC2CN2CCCC2)c1 (centres undefined),11
9,CC(C)CN1CC(O)CN(C(=O)c2cccc(C(F)(F)F)c2)CC1=O (centres undefined),45.7
10,Cc1nc(C)c2c(n1)CCN(C(=O)CC1CC1)CC2,19.9
11,NC(=O)c1ccc(-n2ccnc2-c2cccc(O)c2)cc1N1CCCC1,63.5
12,CCS(=O)(=O)N[C@H]1CN(CC(C)(C)N2CCOCC2)C[C@@H]1C1CC1,18.5
13,CCN(CC)C(=O)CCc1c(C)nc2cc(O)nn2c1C,34.7
14,Cc1cc(F)ccc1N1CCC(N2C[C@@H](CN(C)C)[C@@H](CO)C2)CC1,38
15,Cc1cc(NC(=O)NCC(c2ccccc2)N2CCOCC2)n(C)n1 (centres undefined),-2.53
16,COc1ccc(OC)c2c(C)cc(N(CCO)CCO)nc12,1.79
17,COc1ccccc1OC1(C(=O)O)CCN(c2nc(C)cnc2C)CC1,56.5
18,CN(C)[C@@H]1CCN(C(=O)CC2CC2)[C@H]1Cc1cnn(C)c1,4.27
19,CCCNC(=O)c1sc(Nc2ccc(Cl)cn2)nc1C,-19.7
20,CC(C)OCc1ncn2c1CN(Cc1ccc(F)cc1)CCC2,9.67
21,CCOc1ncccc1NC(=O)c1cccs1,-10.9
22,C1CC(CN2CC[C@@H]3O[C@@H](c4nnc(C5CC5)o4)C[C@H]3C2)CCO1,14.5

row,SMILES,INHIBITION [%]
1,Cc1nnc(-c2cccc(C#N)c2)n1C1CCCN(C(C)C)C1=O (centres undefined),-18.9
2,C[C@@H]1C[C@H]2CN(S(=O)(=O)c3ccc(F)cc3)C[C@H]2O1,24.8
3,c1ncn(CC2CCCCN2Cc2cn3ccsc3n2)n1 (centres undefined),25.45
4,CC(=O)N1CC(=O)N(c2ccsc2)CC12CCN(Cc1ccoc1)C2 (centres undefined),-3.58
5,CCCc1nc(C)cc(N2CCNC(C(=O)Nc3ccc(C)nc3)C2)n1 (centres undefined),46.1
6,CC(=O)N[C@@H]1CN(C2CCN(c3cccc(C)c3C)CC2)C[C@H]1C(C)C,66.1
7,CN(Cc1noc(C2CC2)n1)C1CCCN(c2cccnn2)C1 (centres undefined),5.9
8,CC(=O)N[C@@H]1CN(C2CCN(c3ccccc3F)CC2)C[C@H]1C(C)C,14.8
9,COCCCN(C)C1CCCN(Cc2noc(C3CC3)n2)C1 (centres undefined),44.1
10,Cc1nc2cc(-c3nccn3C)nn2c(N2CCCC(CO)C2)c1C (centres undefined),-15.9
11,Cc1noc(C)c1CN1CCc2ncnc(-c3ccccc3)c2CC1,53
12,CN1CC(=O)N(c2ccccc2)CC12CCN(Cc1nccn1C)C2 (centres undefined),7.31
13,COCc1n[nH]c2c1CN(Cc1cccs1)C2,64.5
14,COc1ccnc(N2CCC3(CCCN(CC4CC4)C3=O)C2)n1 (centres undefined),30.3
15,Cn1ccnc1CN1CCC2(CC(=O)N(c3ccc4c(c3)OCO4)C2)C1 (centres undefined),4.27
16,CCN(CC1CN(CC2CCC2)CCO1)c1cccnn1 (centres undefined),62.8
17,O=C(CSc1ccncc1)N1CCC2(CC1)c1ccccc1CC2O (centres undefined),-16.8
18,CN(C)Cc1cc(=O)n2c(n1)CN(C(=O)Cc1ccsc1)CCC2,33.5
19,O=C(NCCNc1ncccn1)N1CCN(Cc2cccnc2)CC1,57.8
20,Cc1cccc(CO[C@@H]2CC[C@H]3[C@H]2OCCN3Cc2cc(C)on2)n1,-46.8
21,Cc1nsc(C(=O)NCCc2cccs2)n1,-12.1
22,CN(Cc1nnc(C2CC2)o1)C1CCN(CCc2cccs2)C1 (centres undefined),56.7

row,SMILES,INHIBITION [%]
1,Cc1cc(NCc2cc(C)oc2C(F)(F)F)n2nc(C)cc2n1,79.2
2,CCn1cc(CN2CCCC(CO)(CCc3ccccc3)C2)c(C)n1 (centres undefined),53.1
3,COc1cccc2c1OCC(C(=O)NCCc1nnc(C)s1)C2 (centres undefined),65.6
4,Cc1cccc(C(=O)N2CCC(C(=O)c3cc(F)ccc3F)CC2)n1,11.6
5,CCCNC(=O)c1[nH]nc(C2CC2)c1Br,-59.9
6,O=C(c1ccco1)N1CCO[C@@H]2CN(c3ccccc3)CC[C@@H]2C1,84.7
7,O=C1COC2(CCN(c3ncccn3)CC2)CN1,70
8,CCC(CN1CCCCC1)NC(=O)C1(c2ccc(F)cc2)CC1 (centres undefined),48.2
9,Cc1ccccc1C(O)c1ccncc1 (centres undefined),1.95
10,COC(=O)c1ccn(CC(=O)Nc2nn(CC3CC3)c3ccccc23)n1,32.3
11,Nc1nc2c(c(NCC(c3cccnc3)N3CCOCC3)n1)CCCC2 (centres undefined),-21.3
12,CCNc1ncc(C(=O)NC(c2ccccc2)c2ccco2)cn1 (centres undefined),33.4
13,COCc1nc(C(=O)N2CCCC2c2cc(C)no2)cs1 (centres undefined),-3.2
14,c1ccc(COC[C@H]2CC[C@H]3[C@H](CCN3Cc3ccccn3)O2)nc1,50.9
15,CCOCC(=O)N1CCC(Cc2nnc(SC)n2C)CC1,48
16,CCOCC(O)CN1CCN(C(=O)Cc2ccc3c(c2)CCO3)CC1 (centres undefined),9.25
17,COc1ccccc1CNC(=O)N1CCCC(CO)C1 (centres undefined),-10.7
18,COc1cccc(C(CO)NC(=O)Cc2cccc(C)c2)c1 (centres undefined),53.4
19,Cn1cc(-c2ncnc3c2CCN(C(=O)c2cscn2)CC3)cn1,14.6
20,O=C(NCc1cccc(N2CC=CC2)c1)NC1CC1,-37.7
21,CCCN1CCCCCC1Cc1c(C(=O)NC)sc2ccccc12 (centres undefined),17.235
22,Cc1cc(C)cc(C(=O)Nc2cccc(CN3CCCC3C(N)=O)c2)c1 (centres undefined),56

row,SMILES,INHIBITION [%]
1,c1coc(CN2C[C@@H]3OCCN(CCN4CCCC4)[C@@H]3C2)c1,36.4
2,CC(=O)N1CC(Cc2nccc3ccn(C)c23)C1,47.2
3,CCn1ccnc1CN(C)c1cc(OC)ncn1,58.2
4,CCc1nc(C2CCCN2CC(=O)NCCc2ccsc2)no1 (centres undefined),25.6
5,O=C(c1ccc(=O)[nH]n1)N1CCC(CN2CCOCC2)CC1,-40.5
6,CC(C)(C)n1ncc2c1NC(=O)CC2c1ccc(C#N)cc1 (centres undefined),-1.04
7,CNC(=O)c1cc2c(nc1N(C)C)CCN(c1ncccn1)CC2,63.8
8,CC(c1nc(C2CC2)no1)N(C)Cc1cccc(F)c1 (centres undefined),53.4
9,CCNC(=O)CCC(=O)N1CCC(Oc2cc(C)ccc2C)CC1,14.9
10,Cc1nn(C)c(=O)c2nn(-c3cccc(Cl)c3)c(C)c12,37.2
11,CCN(Cc1ccc(O)c(C(=O)O)c1)CC1CCCO1 (centres undefined),42.3
12,CN(Cc1cccc(F)c1)C(=O)CN1CCCCC1Cn1cncn1 (centres undefined),13.5
13,O=C(c1ccoc1)N1CCC2(CC1)C(=O)Nc1ccccc12,25.4
14,Cc1noc(C(C)C)c1C(=O)NCc1cccc(N(C)C)c1,6.14
15,N#Cc1ccc(OCCn2cccn2)cc1,15.7
16,CCS(=O)(=O)CCNC(=O)[C@@]12CNC[C@@H]1CN(C1CCCC1)C2,30.8
17,O=S(=O)(N1CCCCCC1)N1CCN(Cc2ccc(F)cc2Br)CC1,71.2
18,CC(C)=CCC1(C(=O)O)CCCN(c2ccnc(N)n2)C1 (centres undefined),15
19,Cc1[nH]ccc1C(=O)N1CCCC(c2ccc(C(=O)O)cc2)C1 (centres undefined),2.7
20,O=S(=O)(N1CCOCC1)N1CCCCC1CCn1cccn1 (centres undefined),-84.5
21,COC(=O)CN1CC(c2nc(Cc3ccccc3)no2)C1,-14.6
22,Cn1cc(C(=O)N2CCCC2c2[nH]ncc2C(N)=O)cn1 (centres undefined),7.52

row,SMILES,INHIBITION [%]
1,Cn1ccnc1C(=O)N1CCC2(CCN2CC2CC2)C1 (centres undefined),13.7
2,COc1cc(F)ccc1N(C)Cc1ccncc1,-24.9
3,COc1ccc(C(=O)NCc2ccon2)cc1F,11.6
4,COCC(=O)NCC1CCC(c2ccnc3ncnn23)CC1 (centres undefined),15.5
5,CNC(=O)N1CCc2nc(C(=O)NCc3cccc(OC)c3)sc2CC1,70.7
6,CCN(Cc1nonc1C)C(=O)Cn1nc(C(F)(F)F)cc1C,44.35
7,Cc1cc(NC(=O)CN2CCc3c(nc(C(C)C)n3C)C2)on1,-21.2
8,Cc1ncnc2c1CCN(CC1CCOC1)CC2 (centres undefined),18.3
9,FC(F)Oc1ccc(CN2CCOC3(CCOCC3)C2)cc1Cl,38
10,Cc1cc(CN2CCN(C(=O)NCc3ccc(C)s3)CC2)on1,-24.2
11,O=C(NCCCN1CCOCC1)c1ccn(COc2ccccc2)n1,-8.07
12,CN(C)CC(=O)N1CCOCC(Cc2ccccn2)C1 (centres undefined),-20.6
13,Cn1cc(C(=O)NCc2ccc(N3CCCC3)nc2)ccc1=O,35.9
14,NC(=O)c1cccc(-c2cnc(C3CCCNC3)cn2)c1 (centres undefined),34.3
15,CC(C)Cc1cc(C(=O)N2CCC(N3CCCC3)CC2)cc(O)n1,24.4
16,Cc1cc(CN(C)C(C(=O)O)c2ccc(C(C)(C)C)cc2)on1 (centres undefined),58.4
17,CC(C)(O)C1CCCN(C(=O)Nc2nc(-c3ccccc3)ns2)C1 (centres undefined),-62.8
18,COc1ccc(CN2C[C@@H]3COC[C@]3(COc3cccnc3)C2)cc1,24
19,CC(C)c1nc(C2CCCN(C(=O)c3ccc4c(c3)COC4)C2)no1 (centres undefined),1.75
20,CN(C)c1cc(CNc2cncc(-n3cccn3)n2)ccn1,-6.14
21,Cc1cc(NC(C)c2n[nH]c(C)n2)n2nc(C)c(C)c2n1 (centres undefined),18.4
